KB-V1 MDR tox = kills drug-selected multidrug resistant KB-V1 cells | KB-V1 MDR cells viability, CellTiter-Glo, 72 h | Potency, µM (top dose mostly 46.1 µM), usual class: cytotoxic | 3.4% of 400,000 active; also: potency is read from the fitted curve at half-maximal effect; % is scaled to controls: 0 for no effect and ±100 for the full control effect; nearly all actives have a fitted effect of over 60% in size
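Following 72 h at 37 degrees C with compound, KB-V1 cell viability was read by CellTiter-Glo luminescence, medium being phenol-red-free DMEM plus 10% FBS; concentration-response parameters came from normalized, curve-fitted qHTS data.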
SW480 rereplic = induces DNA re-replication in SW480 colon adenocarcinoma cells. SW480 DNA re-replication, Hoechst DNA content imaging, 48 h. Potency, µM (titrated, usually from 46.1 µM), inactives show at the top dose re-replication activation, actives largely listed as activators. 1.8% of 340,000 active. AID 624297; also: potency is read from the fitted curve at half-maximal effect; % of control where 0% means no effect; nearly all actives have a fitted effect of over 55% in size
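First, 250 cells per well were seeded. Next, compound or vehicle (23 nL) was pinned in, plates sat 48 hr at 37 C. Finally Hoechst was added for 40 min before fluorescence scanning.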
IL1B secr inh = inflammasome signaling inhibition, IL-1 beta readout; THP-1 LPS/ATP IL-1B secretion, AlphaLISA, 16 h; hits give low values; activity change, % at 57.5 µM; 4.7% of 360,000 active; in the data active = activity change below about -50%; inconclusive = mostly about -30% to -49%; also: % is scaled to controls: 0 for no effect and ±100 for the full control effect
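THP-1 cells pretreated 1 hr with compounds (up to 57.5 uM final), then stimulated with LPS (250 ng/mL final) plus ATP (1.25 mM final); secreted IL-1B measured by AlphaLISA after 16 hr, decreased signal indicating inhibition.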
KB-3-1 tox = KB-3-1 parental cell cytotoxicity. 1.4% of 400,000 active. AID 1347075. KB-3-1 viability, CellTiter-Glo ATP luminescence, 72 h. Potency, µM (highest dose often 46.1 µM), actives largely listed as cytotoxic; also: potency is read from the fitted curve at half-maximal effect; % is scaled to controls: 0 for no effect and ±100 for the full control effect; nearly all actives have a fitted effect of over 60% in size
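KB-3-1 parental drug-naive adenocarcinoma cells in DMEM/10% FBS, incubated 72 h at 37 C with pin-transferred compounds across a concentration series. Viability by CellTiter-Glo luminescence; concentration-response curves fitted after normalization.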
MCF10A rereplic = induces DNA re-replication in MCF 10a normal breast cells. MCF 10A DNA re-replication, Hoechst nuclear intensity, 48 h. Potency, µM (top dose mostly 46.1 µM), for inactives: at the top dose activity, positive = re-replication, hits mostly activators. 2.9% of 350,000 active. AID 624296; also: potency is read from the fitted curve at half-maximal effect; % of control where 0% means no effect; nearly all actives have a fitted effect of over 50% in size
An asterisk follows results filed as active; ! = not active in a repeat; [ ] = remark or other dose. Most compounds without a hit are left out; they make up all but 9.9% or so of the library. Unless noted, calls follow the shape of the dose curve; as a rule, active = well fitted curve in the direction sought with a large enough effect; inconclusive = small, poorly fitted or top-dose-only effect, or another doubt; inactive = no such curve, though single readings can be large; an effect the other way counts as inactive or inconclusive.

How did O=C(CCC(=O)N1CCSc2ccccc21)NCCc1ccccc1 do in these assays?
KB-V1 MDR tox: inactive; SW480 rereplic: -5%; IL1B secr inh: -12; KB-3-1 tox: inactive; MCF10A rereplic: 1%

Results for COc1ccc(Oc2ccccc2C=O)cc1 ?
KB-V1 MDR tox: inactive; SW480 rereplic: inconclusive; IL1B secr inh: 30; KB-3-1 tox: inactive; MCF10A rereplic: inconclusive

What do the screens show for `Cc1ccc(NNC(=S)Nc2ccc(C(C)C)cc2)c(C)c1`?
KB-V1 MDR tox: inactive; SW480 rereplic: 6%; IL1B secr inh: -109*; KB-3-1 tox: inactive; MCF10A rereplic: 7.3µM*

Results for CC(C)N(C(=O)c1nn(C)c2c1CSc1ccccc1-2)C1CCCCC1 ?
KB-V1 MDR tox: inactive; SW480 rereplic: 8%; IL1B secr inh: -18; KB-3-1 tox: inactive; MCF10A rereplic: inconclusive

What do the screens show for `CCCN1C(=O)c2ccccc2NC1c1ccc(OC)c(COc2ccc([N+](=O)[O-])cc2)c1` (stereo not given)?
KB-V1 MDR tox: inactive; KB-3-1 tox: inactive

Results for CCCNC(=O)[C@@H]1CCCN1C(=O)[C@@H]1Cc2ccccc2CN1 ?
KB-V1 MDR tox: inconclusive; SW480 rereplic: -7%; IL1B secr inh: 21; KB-3-1 tox: inactive; MCF10A rereplic: -3%

Results for CCOc1ccc(Cc2c(Cl)nc(SC)nc2N(C)C)cc1 ?
KB-V1 MDR tox: 12µM*; SW480 rereplic: inconclusive; IL1B secr inh: 0; KB-3-1 tox: 12µM*; MCF10A rereplic: 9.2µM*

Results for O=C(/C=C/Nc1ccccc1)c1ccccc1 ?
KB-V1 MDR tox: inactive; SW480 rereplic: 1%; IL1B secr inh: 12; KB-3-1 tox: inactive; MCF10A rereplic: inconclusive

Results for CCCc1cc(=O)oc2cc(C)cc(OCC(=O)Nc3cccnc3)c12 ?
KB-V1 MDR tox: inactive; SW480 rereplic: 23µM*; IL1B secr inh: inconclusive; KB-3-1 tox: inactive; MCF10A rereplic: 12%

How did COc1ccc(C=CC(=O)c2c(OC)cc(OC)c(OC)c2O)cc1 do in these assays?
KB-V1 MDR tox: inconclusive; SW480 rereplic: inconclusive; IL1B secr inh: -63*; KB-3-1 tox: inactive; MCF10A rereplic: inconclusive

How did CC1(C)CC[C@]2(C(=O)O[C@@H]3O[C@H](CO)[C@@H](O)[C@H](O)[C@H]3O)CC[C@]3(C)C(=CCC4[C@@]5(C)CC[C@H](O[C@@H]6O[C@H](C(=O)O)[C@@H](O[C@H]7OC[C@@H](O)[C@@H](O)[C@@H]7O)[C@H](O)[C@H]6O)C(C)(C)C5CC[C@]43C)[C@@H]2C1 (stereo not given in full) do in these assays?
KB-V1 MDR tox: inactive; SW480 rereplic: 14%; IL1B secr inh: 18; KB-3-1 tox: inactive; MCF10A rereplic: 2%

Results for CCn1nc(NC(=O)c2ccncc2)c2cc3ccccc3nc21 ?
KB-V1 MDR tox: inactive; SW480 rereplic: 5%; IL1B secr inh: -22; KB-3-1 tox: inactive; MCF10A rereplic: inconclusive

Results for O=C(Nc1ccc2nc(C3CC3)n(Cc3ccc(F)cc3)c(=O)c2c1)c1ccco1 ?
KB-V1 MDR tox: inconclusive; SW480 rereplic: -8%[9.22 µM]; IL1B secr inh: -51*; KB-3-1 tox: inactive; MCF10A rereplic: inconclusive

Results for O=C(N/N=C/C(Cl)=C\c1ccccc1)c1cnccn1 ?
KB-V1 MDR tox: inactive; SW480 rereplic: 14%; IL1B secr inh: -82*; KB-3-1 tox: inactive; MCF10A rereplic: 3%

What do the screens show for `CN(C)CCNc1ccc2ncn3c4ccc(O)cc4c(=O)c1c23`?
KB-V1 MDR tox: inactive; SW480 rereplic: inconclusive; IL1B secr inh: -104*; KB-3-1 tox: inconclusive; MCF10A rereplic: inconclusive

Results for CN[C@H](C)C(=O)NC[C@H]1O[C@@H](n2cnc3c(N)ncnc32)[C@H](O)[C@@H]1O ?
KB-V1 MDR tox: inactive; SW480 rereplic: inconclusive; IL1B secr inh: 24; KB-3-1 tox: inactive; MCF10A rereplic: 1%

How did COc1ccc(OCc2cc(C(=O)NC(C)Cc3cccnc3)no2)c(Cl)c1 (stereo not given) do in these assays?
KB-V1 MDR tox: inconclusive; SW480 rereplic: 8.2µM*; IL1B secr inh: -15; KB-3-1 tox: inactive; MCF10A rereplic: 9%

What do the screens show for `CCC[n+]1c(/C=C/c2c(OC)cc(OC)cc2OC)ccc2ccccc21`?
KB-V1 MDR tox: inactive; KB-3-1 tox: 1.3µM*

Results for CCCCN1C(=O)C(=O)NC[C@@H]1Cc1ccc(O)cc1 ?
KB-V1 MDR tox: inactive; IL1B secr inh: 18; KB-3-1 tox: inactive

How did Nc1nn(-c2ccccc2)c(N)c1N=Nc1ccc2c(c1)OCO2 do in these assays?
KB-V1 MDR tox: 3.3µM*; SW480 rereplic: 16µM*; IL1B secr inh: -97*; KB-3-1 tox: 7.3µM*; MCF10A rereplic: inconclusive

Results for C[C@H](CO)N1C[C@H](C)[C@@H](CN(C)Cc2ccc(Oc3ccccc3)cc2)Oc2c(NS(=O)(=O)c3cn(C)cn3)cccc2C1=O ?
KB-V1 MDR tox: inactive; SW480 rereplic: 10%; IL1B secr inh: -1; KB-3-1 tox: inactive; MCF10A rereplic: -9%

What do the screens show for `Oc1ccc(Cl)cc1-c1cc(-c2cccc(Br)c2)n[nH]1`?
KB-V1 MDR tox: 21µM*; SW480 rereplic: 17%; IL1B secr inh: -14; KB-3-1 tox: inconclusive; MCF10A rereplic: inconclusive

Results for CN(C)c1nc(NCc2ccccc2)nc(SCC(=O)Nc2ccccc2Cl)n1 ?
KB-V1 MDR tox: inconclusive; SW480 rereplic: 2%; IL1B secr inh: -11; KB-3-1 tox: inactive; MCF10A rereplic: inconclusive

Results for O=C(NCc1cccnc1)c1ccc(Cl)c(S(=O)(=O)Nc2ccccc2C(=O)NCc2cccnc2)c1 ?
KB-V1 MDR tox: inactive; SW480 rereplic: -4%; IL1B secr inh: 60; KB-3-1 tox: inactive; MCF10A rereplic: 4%

What do the screens show for `COc1ccc(CN(C)S(=O)(=O)c2nnc(NC(=O)c3cccc(C)c3)s2)cc1OC`?
KB-V1 MDR tox: inconclusive; SW480 rereplic: inconclusive; IL1B secr inh: -9; KB-3-1 tox: inactive; MCF10A rereplic: 17%

What do the screens show for `CC(/C=C/c1ccccc1)=N\NC(N)=S`?
KB-V1 MDR tox: 18µM*; SW480 rereplic: 5%; IL1B secr inh: 0; KB-3-1 tox: inconclusive; MCF10A rereplic: -4%

Results for CCN1CCN(c2ncc3c(n2)CC(c2ccc(OC)c(OC)c2)CC3=O)CC1 (stereo not given) ?
KB-V1 MDR tox: 21µM*; SW480 rereplic: inconclusive; IL1B secr inh: 12; KB-3-1 tox: 16µM*; MCF10A rereplic: inconclusive

How did CN(C(=O)CSc1nnc(COc2ccccc2)o1)c1ccccc1 do in these assays?
KB-V1 MDR tox: inactive; KB-3-1 tox: inactive

How did C[C@@H]1CCCCO[C@@H](CN(C)Cc2ccc(C(F)(F)F)cc2)[C@@H](C)CN([C@H](C)CO)C(=O)c2cc(N(C)C)ccc2O1 do in these assays?
KB-V1 MDR tox: inactive; IL1B secr inh: -53*; KB-3-1 tox: inconclusive

What do the screens show for `O=C(Nc1ccc2nc(-c3ccco3)c(-c3ccco3)nc2c1)N1CCN(c2ccccn2)CC1`?
KB-V1 MDR tox: inconclusive; SW480 rereplic: inconclusive; IL1B secr inh: -57*; KB-3-1 tox: inactive; MCF10A rereplic: inconclusive
